# Laboratory results as given in PubChem BioAssay.
# Unmarked numbers belong to inactive results. No rule for the calls is given here.
# Target: Pantothenate synthetase (Mycobacterium tuberculosis (strain ATCC 25618 / H37Rv)) (UniProt P9WIL5)
# Assay: Recombinant Mtb pantothenate synthetase (PanC) inhibitors, coupled enzyme, confirmatory (AID 375);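 also: 0% = full reaction with vehicle and 100% = no enzyme background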
# Conditions: coupled enzyme assay; at 10 µM, active compounds read high
# Pantothenate synthetase (Mycobacterium tuberculosis (strain ATCC 25618 / H37Rv)), sequence (P9WIL5 whole entry, looked up): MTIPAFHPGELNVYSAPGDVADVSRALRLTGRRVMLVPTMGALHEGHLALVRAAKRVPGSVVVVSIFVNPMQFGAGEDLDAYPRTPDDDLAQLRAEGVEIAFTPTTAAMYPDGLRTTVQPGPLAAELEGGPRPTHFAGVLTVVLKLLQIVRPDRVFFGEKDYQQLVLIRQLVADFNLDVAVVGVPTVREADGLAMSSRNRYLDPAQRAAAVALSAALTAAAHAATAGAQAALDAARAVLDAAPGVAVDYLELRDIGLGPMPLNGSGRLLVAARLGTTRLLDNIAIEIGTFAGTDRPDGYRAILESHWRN
row,Structure (SMILES),inhibition
1,COCCn1c(Sc2nc(C)cs2)nc2c1c(=O)[nH]c(=O)n2C,0%
2,CCOC(=O)C(C)On1c(SC(C)C(=O)OCC)nc2ccccc2c1=O (stereo unspecified),0%
3,COc1ccccc1-n1c(C)nnc1SCC(=O)Nc1cccc(C(C)=O)c1,0%
4,CCOC(=O)N1CCN(C(=O)c2ccc3c(=O)n(CCc4ccccc4)c(=O)[nH]c3c2)CC1,0%
5,CCOc1cc2[nH]c(=O)n(CCCCC(=O)NCc3ccco3)c(=O)c2cc1OCC,6%
6,CCOCCn1c(CN2CCN(CC)CC2)nc2c1c(=O)n(C)c(=O)n2C,0%
7,O=C(Nc1ccccc1N1CCOCC1)c1ccc2ccccc2n1,0%
8,O=C(NC1CCCC1)C1CC1c1ccccc1 (stereo unspecified),0%
9,COc1ccc(N(CC(=O)N2CCCCC2)S(=O)(=O)c2ccccc2)c(OC)c1,0%
10,CCOC(=O)CSc1nc2ccccc2c(=O)n1NC(=O)c1ccccc1,1%
11,O=C(CSc1nnc(-c2cccnc2)o1)OC1CCCCC1,0%
12,CCN(CC)CCN1C(=O)C(=O)/C(=C(/O)c2ccc(OC(C)C)cc2)C1c1ccncc1 (stereo unspecified),5%
13,Cn1c(=O)[nH]c(=O)c2c1nc(N1CCOCC1)n2CC(O)COc1ccc2ccccc2c1 (stereo unspecified),0%
14,Cc1cc2c(s1)c1cnn(CC(=O)NCCc3ccccc3)c(=O)c1n2C,0%
15,O=C(Nc1nnc(N2CCCCCC2)s1)c1cc(-c2ccc(Br)cc2)on1,12%
16,CCOC(=O)C1CCN(c2c(NCCCN(CC)c3ccccc3)c(=O)c2=O)CC1,0%
